Source: PubChem (several laboratories)
KLF5 inh: KLF5 expression inhibitors, primary screen, DLD-1 cells, luminescence; DLD-1 KLF5 promoter-luciferase reporter; inhibition, % at 5 µM; actives 0.23% (n = 290,000);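 active means inhibition above a per-plate limit of that plate's mean compound inhibition plus 3 SD, cut at about 60% in these data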;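 further: 0% = DMSO wells and 100% = LY294002 at 200 µM; higher means less KLF5 promoter-driven luciferase light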
APP transl inh: inhibitors of APP translation via 5'UTR reporter, primary screen, APP 5'UTR luciferase, SH-SY5Y cells | inhibition, % at 2 µM | SH-SY5Y APP 5'UTR-luciferase reporter, luminescence | AID 1285, 2008 | actives 0.82% (n = 190,000);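 active means inhibition above a set limit, derived from the sample mean plus 3 SD, cut at about 45% in these data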
aSyn UTR inh: MLPCN primary screen, SNCA 5' untranslated region; alpha-synuclein 5'UTR reporter, inhibitor activity; inhibition, % (tested at 7.5 µM); actives 0.82% (n = 300,000); in the data active means inhibition above about 60%;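 further: H4 neuroglioblastoma cells stably carrying SNCA 5'UTR luciferase fusion; 0% = DMSO wells and 100% = positive control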
BaF3 parental: parental Ba/F3 cell viability inhibition, counter-screen for JAK2V617F inhibitor project, murine pro-B, CellTiter-Glo luminescence; CellTiter-Glo ATP luminescence; inhibition, % at 5.6 µM; actives 1.1% (n = 220,000); AID 1486, 2009;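 active means inhibition above a per-campaign cutoff, the mean inhibition of all tested compounds plus 3 SD, cut at about 27% in these data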;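 further: 0% = DMSO wells and 100% = JAK Inhibitor I control wells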
IEC-6 cytotox: cytotoxicity in IEC-6 intestinal epithelial cells, primary screen, cytotoxicity control for KLF5 inhibitor project, cell-based, luminescence; IEC-6 cytotoxicity, luminescence viability; inhibition, % at 5 µM; actives 0.78% (n = 290,000); in the data active means inhibition above about 22%;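 further: 0% = plate median of test compound wells and 100% = cytotoxic reference compound wells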
Ba/F3 V617F tox: reduced viability of JAK2V617F-dependent Ba/F3 cells, primary screen, JAK2V617F inhibitor project, cell-based, Ba/F3 EpoR-JAK2V617F, luminescence | actives 1.1% (n = 220,000) | inhibition, % at 5.6 µM | ATP luminescence;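 active means inhibition above the campaign mean plus 3 SD over all tested compounds, cut at about 24% in these data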;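 further: cytokine-independent growth of Ba/F3 cells driven by EpoR plus mutant JAK2; 0% = DMSO-treated cells and 100% = JAK inhibitor I control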
Active calls of the source: *; nt = no result shown. Most compounds without a hit are left out; they make up all but 2.2% or so of the library.

SMILES	KLF5 inh	APP transl inh	aSyn UTR inh	BaF3 parental	IEC-6 cytotox	Ba/F3 V617F tox
N#CC1=C(N)Oc2cc(O)ccc2C1c1cccnc1 (configuration not stated)	-12	-12	2	3	-4	-4
CCc1c(C)[nH]n(-c2nc(-c3ccccc3)cs2)c1=O	-43	-34	-21	3	2	-4
CC1=C(C(=O)OCc2ccc3c(c2)OCO3)C(c2cccc([N+](=O)[O-])c2)NC(=O)N1 (configuration not stated)	-17	25	32	4	0	1
O=C(COc1ccc(C(=O)c2ccccc2)cc1)NCc1ccc(F)cc1	26	14	113*	6	41*	6
O=C(CN1C(=O)c2ccccc2S1(=O)=O)c1ccc(F)cc1	-15	nt	92*	1	-2	0
CCOc1ccc(S(=O)(=O)N2CCC(C(=O)NC3CC3)CC2)cc1C	-14	nt	38	nt	0	nt
CN(C(=O)Cn1nc(Cl)ccc1=O)C1CCCN(Cc2ccccc2F)C1 (configuration not stated)	-18	nt	3	nt	7	nt
O=C(CCc1ccccc1)Nc1ccc(F)cc1F	-77	47*	-68	4	1	1
Cc1cc(C)c(OCC(=O)Nc2ccc(N3CCOCC3)cc2)c(Br)c1	-18	nt	-6	nt	3	nt
Cc1ccc(S(=O)(=O)Nc2cccc3ncccc23)cc1	-43	nt	21	2	2	1
COc1ccc(/C=N/NC(=O)c2cccnc2)cc1CSc1nc2ccccc2s1	-12	54*	54	8	21	5
CCSc1nnc(NC(=O)c2nc(S(=O)(=O)Cc3ccc(F)cc3)ncc2Cl)s1	-6	nt	10	nt	-6	nt
O=C(N/N=C/c1c(O)ccc2ccccc12)c1[nH]ncc1Br	23	72*	106*	35*	10	31*
COC(=O)C1(CC2CC(c3ccncc3)=NO2)CCN(C(=O)OC(C)(C)C)CC1 (configuration not stated)	nt	nt	-15	nt	nt	nt
Cc1nc2ncccn2c1-c1csc(Nc2ccccc2)n1	-29	6	-16	2	4	-1
CC(=O)N1CCc2cc(S(=O)(=O)NCCCN3CCN(Cc4ccccc4)CC3)ccc21	-18	63*	17	6	-4	-1
COC(=O)[C@@H](NCc1cccc(CN[C@H](C(=O)OC)c2ccccc2)c1)c1ccccc1	5	nt	-5	nt	4	nt
CCc1nc(CN2CCCC(C(=O)c3ccc4c5c(cccc35)CC4)C2)c(C)[nH]1 (configuration not stated)	-13	-4	31	82*	10	3
O=C(COC(=O)c1ccc(Cl)c(Cl)c1)NC1CCCC1	-10	nt	-8	nt	-2	nt
CCSc1c([N+](=O)[O-])c(=O)n(-c2ccccc2)c2ccccc12	nt	nt	19	nt	nt	nt
COc1nc(Nc2nc3ccccc3c(=O)[nH]2)nc2ccc(C)cc12	-25	nt	90*	-3	-7	-1
Cc1cccc(N2C(=O)c3cccc4c(N5CCCCC5)c([N+](=O)[O-])cc(c34)C2=O)c1C	-10	20	62*	5	0	-1
Cc1ccc(OS(=O)(=O)c2ccc(N3C(=O)CCC3=O)cc2)cc1	-11	nt	6	nt	-2	nt
CC(=O)N(Cc1ccc(F)cc1)C1=C(NCc2ccccc2)C(=O)c2ccccc2C1=O	42	65*	92*	48*	18	12
O=c1c2[nH]c3ccccc3c2ncn1CCC1=CCCCC1	-38	-35	-121	1	-4	-1
SMILES	KLF5 inh	APP transl inh	aSyn UTR inh	BaF3 parental	IEC-6 cytotox	Ba/F3 V617F tox
Cc1ccc(/C(O)=C2\C(=O)C(=O)N(C)C2c2cccc([N+](=O)[O-])c2)cc1 (configuration not stated)	-12	nt	4	nt	1	nt
COc1ccc(/C=N/OC(=O)Nc2ccccc2OC)cc1	-66	-92	-28	9	35*	10
CC(=O)CSc1ncnc2nc[nH]c12	-18	4	-2	33*	13	25*
COc1ccccc1CNC(=O)COc1ccc(S(=O)(=O)N2CCOCC2)cc1C	-24	nt	10	nt	-5	nt
Nc1cc[n+](CC(=O)c2ccc3c(c2)OCCO3)cc1	-30	-18	26	71*	-4	90*
COc1ccc(C(=O)Nc2nc3ccccc3s2)cc1	3	nt	67*	nt	-6	nt
O=C(O)c1ccccc1Nc1ccc([N+](=O)[O-])cc1	-1	-2	1	44*	20	45*
CC(C)n1c(/C=C/[C@@H](O)C[C@@H](O)CC(=O)O)c(-c2ccc(F)cc2)c2ccccc21	-40	nt	64*	nt	8	nt
COc1ccc(C)cc1N=Nc1ccc(O)c2ncccc12	6	68*	68*	1	0	0
O=C(N/N=C/C(Br)=C\c1ccccc1)c1ccc2nc[nH]c2c1	31	83*	-90	2	11	3
CNc1cc(-n2nc(C)cc2-c2ccccc2)ncn1	-18	-6	27	2	7	-2
CCCCCCCn1c(NC(=O)CC)nc2ccccc21	-10	nt	68*	-1	15	1
NC(=S)n1[nH]c(-c2ccc([N+](=O)[O-])cc2)c(N=Nc2ccccc2[N+](=O)[O-])c1=O	4	14	nt	46*	8	2
CN(C)c1nnnn1-c1ccc(Cl)cc1Cl	-7	-3	-10	3	-2	4
Cc1cc(C)cc(C(=O)NC(CC(N)=O)c2ccc(NCC3CC3)c([N+](=O)[O-])c2)c1 (configuration not stated)	-2	nt	10	nt	6	nt
CCCN(Cc1ccccc1)C(=S)Nc1cccc(C(F)(F)F)c1	-11	4	-1	33*	-1	34*
Cc1ccc(-c2cc(C(=O)N3CCOCC3)no2)cc1	41	nt	67*	nt	-5	nt
COc1ccc2ccccc2c1C(O)c1nccn1C (configuration not stated)	8	-5	-13	38*	6	59*
COc1cc(OC)cc(C(=O)N2CCN(C(=O)c3ccc(OC)c(OC)c3)CC2)c1	4	-3	39	3	-1	0
NC(=O)C1CCN(C(=O)CC2(CC(=O)O)CCCC2)CC1	-40	nt	-11	nt	-6	nt
OC1(c2ccccc2)CN(c2ccccc2)C2=[N+]1CCS2 (configuration not stated)	-35	-16	-33	37*	5	35*
Oc1ccc2ccccc2c1/C=N/Nc1nnc(-c2ncc[nH]2)c2ccccc12	39	-6	102*	6	6	2
CCCNC(=O)c1ccc2c(=O)c(O)c(C)[nH]c2c1	nt	nt	23	nt	nt	nt
